Activity calls are given as the source filed them.

Test [1] concerns PRMT1 (protein arginine N-methyltransferase 1). The experiment in a line: small molecules binding arginine methyltransferase PRMT1 – biochemical, small-molecule microarray, 635 nm fluorescence, primary screen (AID 1088).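 Also: binding of Prmt1 protein to compounds spotted on small-molecule microarray slides.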 The note with it: higher = more signal.
Test [2] can be described thus: growth effects on S. cerevisiae YJM789 – YJM789 clinical isolate, OD600, 24 h, basal, primary screen (AID 1089).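 Also: growth of clinical yeast isolate S. cerevisiae YJM 789 seeded 1000 cells per well; test concentration not given here.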 The note with it: higher = more signal, called active from +8 up or from −8 down.
A short description of test [3]: S. pombe growth modifiers, basal conditions – strain 972, OD600, 24 h, no modulator, primary screen (AID 1090).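 Also: basal condition with compound alone and no growth modifier present; test concentration not given here.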 The settings on record: S. pombe 972 growth, higher = more signal, called active from +8 up or from −8 down.
The nature of test [4]: budding yeast growth modifiers under rapamycin – strain BY4716, OD600, 96 h, primary screen (AID 1091). Also: test concentration not given here. The note with it: S. cerevisiae BY4716 + rapamycin, higher = more signal, called active from +8 up or from −8 down.
Test [5] concerns the target Torsin-1A-interacting protein 2 (Homo sapiens) (UniProt Q8NFQ8). The experiment in a line: small molecules binding lysate-expressed LULL1 – cell lysate, human LULL1 lysate, 635/667 nm fluorescence, primary screen (AID 1092).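 Also: probe is lysate of COS7 cells overexpressing human LULL1; score merges per-feature 667 nm fluorescence with signal-to-noise.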 The note with it: small-molecule microarray, hLULL1 lysate binding, 635 nm fluorescence; higher = more signal.
Test [6] in a line: optical density change of DRC41 E. coli – strain DRC41, OD650, 24 h, E. coli filamentation project, primary screen (AID 1093).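 Also: MC1000 strain lacking acrAB efflux and sulA so SOS filamentation is blocked; test concentration not given here.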 The settings on record: E. coli DRC41 growth, higher = more signal, called active from +8 up or from −8 down.
Test [7] in a line: probe aLefty2 binding to arrayed compounds – biochemical, biotinylated probe, 635/667 nm fluorescence, primary screen (AID 1094).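 Also: score merges spot fluorescence near 667 nm with spot signal-to-noise ratio.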 The note with it: small-molecule microarray, higher = more signal.
Test [8] relates to Noggin (protein binding on small-molecule microarray). The experiment in a line: small molecules binding Noggin protein – biochemical, 635/667 nm fluorescence, primary screen (AID 1095).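 Also: score merges 667 nm feature fluorescence with signal to noise over triplicate slides.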 The note with it: 635 nm fluorescence, higher = more signal.
Test [9] has as its target Neurogenic locus notch homolog protein 3 (Homo sapiens) (UniProt Q9UM47). The experiment in a line: small molecules binding NOTCH3 protein – biochemical, 635/667 nm fluorescence, primary screen (AID 1096). The settings on record: small-molecule microarray, 635 nm fluorescence, higher = more signal.
The nature of test [10]: probe aEGFR binding to arrayed compounds – biochemical, biotinylated probe, 635/667 nm fluorescence, primary screen (AID 1097).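 Also: probe is a biotinylated anti-EGFR antibody binding compounds printed on slides; score combines fluorescence near 667 nm and signal to noise of each spot.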 The settings on record: small-molecule microarray, higher = more signal.
The subject of test [11] is Plasmodium falciparum Sir2 (PF13_0152, Sir2A). The experiment in a line: Plasmodium falciparum Sir2A binding compounds – biochemical, small-molecule microarray, 635 nm fluorescence, primary screen (AID 1098).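 Also: score merges spot fluorescence intensity with its signal-to-noise ratio.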 The note with it: fluorescence 635 nm, higher = more signal.
The nature of test [12]: probe aDKK1 binding to arrayed compounds – biochemical, biotinylated probe, 635/667 nm fluorescence, primary screen (AID 1099).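 Also: score merges 667nm spot fluorescence with signal to noise across triplicate slides; reference of the scale not given here.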 The note with it: small-molecule microarray, higher = more signal.
The nature of test [13]: probe aCHRDL2 binding to arrayed compounds – biochemical, biotinylated probe, 635/667 nm fluorescence, primary screen (AID 1100). The settings on record: small-molecule microarray, higher = more signal.
Test [14] is described as follows: change in splice reporter luminescence, either direction, cell-based, HEK293, spliceosome inhibition project, primary screen (AID 1101).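 Also: HEK293 cells carrying a splicing-competent luciferase reporter gene; test concentration not given here.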 The settings on record: HEK293 splicing luciferase reporter, 24 h, higher = more signal, called active from +8 up or from −8 down. (A reporter such as luciferase makes a cellular process visible.)
In test [15] the target is Fibroblast growth factor 10 (Homo sapiens) (UniProt O15520). Put plainly: compounds binding fibroblast growth factor 10 – biochemical, small-molecule microarray, 635 nm fluorescence, primary screen (AID 1102). The note with it: FGF10 binding, fluorescence 635 nm, higher = more signal.
In test [16] the test system is glycogen synthase kinase-3 (GSK3A per assay name; protocol says GSK3B). Put plainly: compounds binding glycogen synthase kinase-3 – biochemical, small-molecule microarray, 635 nm fluorescence, GSK3A, primary screen (AID 1103). Also: the record names both GSK3A and GSK3B. The settings on record: fluorescence 635 nm, higher = more signal.
Test [17] addresses Epidermal growth factor receptor (Homo sapiens) (UniProt P00533). The experiment in a line: compounds binding epidermal growth factor receptor – biochemical, small-molecule microarray, 635 nm fluorescence, primary screen (AID 1104).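 Also: score merges 667 nm emission intensity with spot signal to noise over triplicate slides.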 The settings on record: EGFR binding, higher = more signal.
Test [18] concerns the target Follistatin-related protein 3 (Homo sapiens) (UniProt O95633). Put plainly: compounds binding follistatin-related protein 3 – biochemical, small-molecule microarray, 635 nm fluorescence, primary screen (AID 1105).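 Also: score merges emission near 667 nm and signal to noise per printed spot across three slides.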 The note with it: FSTL3 binding, higher = more signal.
For test [19], the target named is Dickkopf-related protein 1 (Homo sapiens) (UniProt O94907). Put plainly: small molecules binding DKK1 protein – biochemical, small-molecule microarray, 635 nm fluorescence scan, primary screen (AID 1106).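 Also: score merges emission near 667 nm with signal to noise over three replicate slides.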 The note with it: higher = more signal.
The subject of test [20] is Inhibin beta A chain (activin A). The experiment in a line: small molecules binding activin A – biochemical, small-molecule microarray, 635 nm fluorescence scan, primary screen (AID 1107).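 Also: mouse activin A protein probed at 4.33 µg/mL on printed slides; score merges bound-protein fluorescence near 667 nm with spot signal-to-noise.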 The settings on record: INHBA, higher = more signal.

Chain of Epidermal growth factor receptor (Homo sapiens) (P00533 whole entry, looked up): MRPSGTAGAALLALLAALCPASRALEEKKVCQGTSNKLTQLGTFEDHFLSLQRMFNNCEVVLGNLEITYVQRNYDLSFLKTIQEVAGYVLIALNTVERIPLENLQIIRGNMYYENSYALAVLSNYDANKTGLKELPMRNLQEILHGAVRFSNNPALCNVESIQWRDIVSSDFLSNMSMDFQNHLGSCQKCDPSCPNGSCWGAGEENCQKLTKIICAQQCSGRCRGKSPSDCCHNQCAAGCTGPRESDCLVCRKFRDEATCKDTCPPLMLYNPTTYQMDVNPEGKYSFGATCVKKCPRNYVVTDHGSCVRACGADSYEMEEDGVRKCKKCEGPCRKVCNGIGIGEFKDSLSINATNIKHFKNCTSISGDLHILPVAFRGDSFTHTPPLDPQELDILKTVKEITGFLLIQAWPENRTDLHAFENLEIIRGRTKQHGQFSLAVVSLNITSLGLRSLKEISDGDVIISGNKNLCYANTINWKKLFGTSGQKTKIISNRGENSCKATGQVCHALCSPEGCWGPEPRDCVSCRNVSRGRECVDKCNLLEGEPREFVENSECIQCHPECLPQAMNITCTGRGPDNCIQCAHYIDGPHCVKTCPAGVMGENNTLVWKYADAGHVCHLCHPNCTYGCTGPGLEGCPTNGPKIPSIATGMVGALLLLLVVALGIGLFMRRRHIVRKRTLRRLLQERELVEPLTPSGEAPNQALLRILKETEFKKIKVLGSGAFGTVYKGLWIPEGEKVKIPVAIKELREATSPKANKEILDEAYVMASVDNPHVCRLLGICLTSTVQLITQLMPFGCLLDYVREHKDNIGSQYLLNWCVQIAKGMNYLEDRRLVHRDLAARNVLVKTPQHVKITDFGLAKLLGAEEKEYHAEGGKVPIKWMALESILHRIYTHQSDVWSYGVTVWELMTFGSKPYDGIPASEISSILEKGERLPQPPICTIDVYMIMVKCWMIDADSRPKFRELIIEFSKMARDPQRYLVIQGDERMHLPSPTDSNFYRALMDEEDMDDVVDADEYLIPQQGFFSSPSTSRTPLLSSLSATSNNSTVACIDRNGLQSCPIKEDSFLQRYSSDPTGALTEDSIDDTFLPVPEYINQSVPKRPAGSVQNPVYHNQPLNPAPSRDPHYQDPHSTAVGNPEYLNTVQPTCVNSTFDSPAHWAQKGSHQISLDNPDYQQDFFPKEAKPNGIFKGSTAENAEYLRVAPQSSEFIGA
Chain of Dickkopf-related protein 1 (Homo sapiens) (O94907 whole entry, looked up): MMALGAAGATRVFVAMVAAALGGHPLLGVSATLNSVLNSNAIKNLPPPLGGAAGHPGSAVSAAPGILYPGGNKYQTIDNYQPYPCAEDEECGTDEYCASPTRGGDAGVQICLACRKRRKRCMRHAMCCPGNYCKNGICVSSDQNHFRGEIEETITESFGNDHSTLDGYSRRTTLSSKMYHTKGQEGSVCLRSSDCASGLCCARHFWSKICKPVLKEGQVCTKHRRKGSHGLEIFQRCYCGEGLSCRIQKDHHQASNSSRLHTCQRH
Chain of Follistatin-related protein 3 (Homo sapiens) (O95633 whole entry, looked up): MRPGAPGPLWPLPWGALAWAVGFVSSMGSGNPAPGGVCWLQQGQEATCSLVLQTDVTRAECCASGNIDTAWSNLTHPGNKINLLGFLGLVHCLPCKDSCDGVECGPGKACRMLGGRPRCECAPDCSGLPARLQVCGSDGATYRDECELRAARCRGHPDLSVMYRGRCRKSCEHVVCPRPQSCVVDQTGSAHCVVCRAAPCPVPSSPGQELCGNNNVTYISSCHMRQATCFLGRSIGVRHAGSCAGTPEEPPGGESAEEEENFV
Chain of Neurogenic locus notch homolog protein 3 (Homo sapiens) (Q9UM47 whole entry, looked up): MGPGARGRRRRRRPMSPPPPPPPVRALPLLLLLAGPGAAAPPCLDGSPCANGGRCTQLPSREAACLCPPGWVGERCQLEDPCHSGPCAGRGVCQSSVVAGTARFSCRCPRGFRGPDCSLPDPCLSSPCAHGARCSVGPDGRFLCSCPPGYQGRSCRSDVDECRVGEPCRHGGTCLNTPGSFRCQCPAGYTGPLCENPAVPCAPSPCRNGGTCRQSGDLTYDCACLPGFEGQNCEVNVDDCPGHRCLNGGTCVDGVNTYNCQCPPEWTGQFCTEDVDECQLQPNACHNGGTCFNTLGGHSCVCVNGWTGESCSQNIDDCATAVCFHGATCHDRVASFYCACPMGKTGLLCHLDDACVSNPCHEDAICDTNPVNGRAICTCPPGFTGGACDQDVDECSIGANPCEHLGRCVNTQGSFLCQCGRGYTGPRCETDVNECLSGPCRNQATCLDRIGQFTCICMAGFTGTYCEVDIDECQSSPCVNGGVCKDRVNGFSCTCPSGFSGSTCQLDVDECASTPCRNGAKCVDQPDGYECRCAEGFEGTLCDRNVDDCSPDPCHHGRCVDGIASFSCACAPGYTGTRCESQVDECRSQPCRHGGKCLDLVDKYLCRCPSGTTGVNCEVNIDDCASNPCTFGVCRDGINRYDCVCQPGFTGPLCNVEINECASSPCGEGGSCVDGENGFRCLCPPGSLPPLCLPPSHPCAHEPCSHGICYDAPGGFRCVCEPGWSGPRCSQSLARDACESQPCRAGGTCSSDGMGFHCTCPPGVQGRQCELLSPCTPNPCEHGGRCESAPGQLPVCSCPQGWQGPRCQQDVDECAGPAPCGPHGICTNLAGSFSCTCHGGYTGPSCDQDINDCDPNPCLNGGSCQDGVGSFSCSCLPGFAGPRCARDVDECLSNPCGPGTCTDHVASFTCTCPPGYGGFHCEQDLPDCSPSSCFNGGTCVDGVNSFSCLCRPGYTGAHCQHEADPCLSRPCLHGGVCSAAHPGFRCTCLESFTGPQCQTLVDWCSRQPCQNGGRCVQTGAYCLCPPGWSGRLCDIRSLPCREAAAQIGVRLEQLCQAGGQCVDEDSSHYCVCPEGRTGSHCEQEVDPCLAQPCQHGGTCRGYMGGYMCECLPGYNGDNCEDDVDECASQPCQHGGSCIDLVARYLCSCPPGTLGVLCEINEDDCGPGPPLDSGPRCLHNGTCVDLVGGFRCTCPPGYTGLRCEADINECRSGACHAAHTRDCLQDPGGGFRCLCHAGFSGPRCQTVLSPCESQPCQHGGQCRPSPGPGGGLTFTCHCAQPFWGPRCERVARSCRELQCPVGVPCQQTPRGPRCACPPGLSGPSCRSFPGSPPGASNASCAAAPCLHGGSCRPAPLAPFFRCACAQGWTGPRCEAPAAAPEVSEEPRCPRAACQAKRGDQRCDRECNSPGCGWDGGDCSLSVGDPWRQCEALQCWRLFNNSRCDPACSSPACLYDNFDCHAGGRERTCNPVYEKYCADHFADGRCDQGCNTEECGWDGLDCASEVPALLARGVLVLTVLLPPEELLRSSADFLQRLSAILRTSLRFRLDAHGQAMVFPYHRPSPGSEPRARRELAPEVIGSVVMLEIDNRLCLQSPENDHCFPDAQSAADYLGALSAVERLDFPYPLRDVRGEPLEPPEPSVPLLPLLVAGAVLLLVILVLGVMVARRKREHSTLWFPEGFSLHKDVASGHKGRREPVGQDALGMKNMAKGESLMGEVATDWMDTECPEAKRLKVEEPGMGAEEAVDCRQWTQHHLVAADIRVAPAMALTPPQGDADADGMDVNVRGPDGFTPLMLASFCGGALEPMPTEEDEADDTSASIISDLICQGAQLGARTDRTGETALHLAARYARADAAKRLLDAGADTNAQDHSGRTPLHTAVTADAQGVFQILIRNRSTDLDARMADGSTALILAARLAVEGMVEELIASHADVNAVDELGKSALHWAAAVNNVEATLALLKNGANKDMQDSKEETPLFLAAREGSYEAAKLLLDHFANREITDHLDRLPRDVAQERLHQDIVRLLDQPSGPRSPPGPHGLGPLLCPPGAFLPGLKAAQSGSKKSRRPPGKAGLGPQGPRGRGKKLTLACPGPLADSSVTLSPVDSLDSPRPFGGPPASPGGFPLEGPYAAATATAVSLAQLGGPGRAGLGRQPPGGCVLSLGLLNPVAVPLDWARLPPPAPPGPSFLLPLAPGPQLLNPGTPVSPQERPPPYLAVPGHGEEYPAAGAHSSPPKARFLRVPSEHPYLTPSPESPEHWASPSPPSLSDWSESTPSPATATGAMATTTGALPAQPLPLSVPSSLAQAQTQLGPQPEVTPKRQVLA
Chain of Torsin-1A-interacting protein 2 (Homo sapiens) (Q8NFQ8 whole entry, looked up): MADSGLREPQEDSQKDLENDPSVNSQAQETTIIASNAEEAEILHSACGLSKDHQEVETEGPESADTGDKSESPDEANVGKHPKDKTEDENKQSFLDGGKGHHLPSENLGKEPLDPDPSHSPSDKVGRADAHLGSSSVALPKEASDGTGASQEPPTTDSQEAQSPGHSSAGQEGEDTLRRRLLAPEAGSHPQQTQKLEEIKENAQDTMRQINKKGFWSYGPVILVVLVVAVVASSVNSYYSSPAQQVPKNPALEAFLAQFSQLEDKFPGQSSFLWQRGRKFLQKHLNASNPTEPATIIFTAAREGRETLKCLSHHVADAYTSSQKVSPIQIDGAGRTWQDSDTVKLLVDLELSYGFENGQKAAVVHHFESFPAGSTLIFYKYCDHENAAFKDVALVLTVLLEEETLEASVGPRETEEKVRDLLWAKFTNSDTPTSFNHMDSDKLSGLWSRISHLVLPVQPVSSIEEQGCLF
Chain of Fibroblast growth factor 10 (Homo sapiens) (O15520 whole entry, looked up): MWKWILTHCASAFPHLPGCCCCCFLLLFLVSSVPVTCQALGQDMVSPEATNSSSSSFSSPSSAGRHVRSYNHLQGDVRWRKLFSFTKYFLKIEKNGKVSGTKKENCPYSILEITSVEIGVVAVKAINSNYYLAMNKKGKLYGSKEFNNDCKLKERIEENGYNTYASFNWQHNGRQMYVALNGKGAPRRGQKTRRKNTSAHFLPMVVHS

With `COC(=O)[C@H]1[C@@H](O)[C@@]2(O)c3ccccc3O[C@@]2(c2ccccc2)[C@@H]1c1ccccc1`, the composite z-score in [1] is -0.701; in test [5], 0.124; in [7] it was -0.0324; in [8], -0.169; in [9], -0.104; in [10] it was -0.123. Moreover, the composite z-score was -0.125 in test [11]; -0.12 in test [12]; -0.535 in test [13]; 0.0746 in test [15]; -0.0393 in [16]; 0.396 in test [17]. The composite z-score in test [18] is -0.134; in test [19] it was 0.384; in [20], -0.011. Also, the z-score in test [2] was 0.0966 (inactive); in test [3], 0.226 (inactive); in [4], 0.705 (inactive); in [6], 0.685 (inactive); in test [14], 0.217 (inactive).
In the case of `C=COC[C@@H]1CN2[C@@H](CC[C@@H](C)[C@@H]2c2ccc(Br)cc2)C(=O)O1`, the composite z-score was 0.217 in [1]; 0.0749 in test [5]; -0.0769 in [7]; -0.0482 in test [8]; -0.906 in test [9]; -0.267 in [10]. For the same molecule, the composite z-score in [11] is 0.0845; in test [12], -0.319; in test [13], -0.0905; in [15], -0.472; in test [16] it was -0.413; in test [17], -0.46. Also, the composite z-score is -0.46 in [18], -0.0521 in [19] and 1.47 in [20]. The z-score was -0.872 (inactive) in test [2]; -17.1 (active) in test [3]; -0.61 (inactive) in test [4]; -0.756 (inactive) in [6]; -0.589 (inactive) in test [14].
In the case of `C=CC[C@@H]1C=C[C@H](ON=C(C)CCN2CCc3nc(-c4ccccc4)c(-c4ccccc4)cc3C2)[C@@H](CO)O1`, the composite z-score is 1.55 in test [1]; 1.53 in test [5]; -0.152 in [7]; 0.631 in test [8]; 0.858 in [9]; -0.0332 in test [10]. Also, the composite z-score in [11] is 0.775; in [12], -0.243; in test [13], -0.574; in test [15], 0.524; in test [16] it was 0.702; in [17] it was 0.359. The composite z-score in [18] is 0.808; in [19], 0.627; in [20] it was 1.07. Besides, the z-score in test [2] was -0.67 (inactive); in test [3] it was -4.53 (inactive); in test [4], -3.82 (inactive); in [6], 1.42 (inactive); in [14], 0.0139 (inactive).
In the case of `Cn1c(=O)n2n(c1=O)[C@H]1[C@H](O)[C@@H]3O[C@@H]3C(=O)[C@H]1CC2`, the composite z-score in [1] is -0.261; in test [5], 0.485; in test [7] it was -0.13; in test [8], 0.457; in [9] it was 0.557; in test [10] it was -0.0508. Besides, the composite z-score in [11] was 0.269; in test [12], -0.0838; in test [13], -0.512; in test [15], 0.946; in test [16] it was 0.778; in test [17], 0.531. For the same molecule, the composite z-score in [18] was 0.534; in test [19] it was 0.408; in test [20], 0.0134. In addition, the z-score is 0.954 (inactive) in test [2]; 0.595 (inactive) in [3]; 0.672 (inactive) in [4]; 0.442 (inactive) in [6]; -0.515 (inactive) in test [14].
On to `CCOC(=O)[C@H](Cc1ccccc1)NC(=O)CCC1CC(OC(=O)NCc2ccc3c(c2)OCO3)CC2(CCCC(COC(=O)NCCC(C)C)O2)O1` (stereo not given in full), for which the composite z-score in test [1] is 1.54; in test [5] it was 1.95; in test [7] it was 0.0224; in test [8] it was 0.614; in test [9], 0.671; in test [10] it was -0.068. Moreover, the composite z-score in test [11] was 1.21; in test [12], -0.197; in [13] it was -0.287; in [15], 1.12; in test [16] it was 0.18; in test [17], -0.0617. The values for the composite z-score in [18], in [19] and in [20] were 0.743, 0.415 and 0.367, respectively. In addition, the z-score in [2] is 0.648 (inactive); in test [3], -0.29 (inactive); in test [4] it was -0.2 (inactive); in test [6] it was -0.167 (inactive); in test [14] it was 0.0184 (inactive).
